Mtb betalactam: beta-lactam sensitization of Mtb H37Rv | M. tuberculosis H37Rv growth with meropenem, percent inhibition | inhibition, % at 25 µM | 330,000 tested, 0.27% active;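 note: growth measured after seven days incubation then overnight dye step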
Rv3671c inh: inhibits the M. tuberculosis serine protease Rv3671c | P9WHR9 | 320,000 tested, 0.048% active | AID 2606 | inhibition, % at 5.96 µM; in the data active = inhibition above about 38%;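 note: extracellular domain of Rv3671c used as enzyme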
GDH-TPI counter-1: counter-screen for M. tuberculosis FBA inhibitors: GDH-TPI coupled enzymes; AID 588335; GDH-TPI coupled enzyme counterscreen, NADH absorbance; 360,000 tested, 1.2% active; inhibition, % at 4.8 µM; in the data active = inhibition above about 30%
Mtb FBA inh: inhibits M. tuberculosis FBA enzyme | 360,000 tested, 2.3% active | inhibition, % at 1 µM | purified M. tuberculosis FBA, fluorescence read-out; in the data active = inhibition above about 27%
Mtb UGM inh: blocks M. tuberculosis UGM enzyme; P9WIQ1; purified UGM, fluorescence polarization probe displacement; inhibition, % at 10 µM; 320,000 tested, 0.06% active; AID 504406; in the data active = inhibition above about 10%, passing the limit was not always enough
RecA intein inh: inhibitors of M. tuberculosis RecA intein splicing | P9WHJ3 | cell-free RecA intein splicing, fluorescence | inhibition, % (no concentration beside the values) | 290,000 tested, 0.75% active | AID 2221; in the data active = inhibition above about 30%
Target sequence (P9WHJ3 whole entry, looked up): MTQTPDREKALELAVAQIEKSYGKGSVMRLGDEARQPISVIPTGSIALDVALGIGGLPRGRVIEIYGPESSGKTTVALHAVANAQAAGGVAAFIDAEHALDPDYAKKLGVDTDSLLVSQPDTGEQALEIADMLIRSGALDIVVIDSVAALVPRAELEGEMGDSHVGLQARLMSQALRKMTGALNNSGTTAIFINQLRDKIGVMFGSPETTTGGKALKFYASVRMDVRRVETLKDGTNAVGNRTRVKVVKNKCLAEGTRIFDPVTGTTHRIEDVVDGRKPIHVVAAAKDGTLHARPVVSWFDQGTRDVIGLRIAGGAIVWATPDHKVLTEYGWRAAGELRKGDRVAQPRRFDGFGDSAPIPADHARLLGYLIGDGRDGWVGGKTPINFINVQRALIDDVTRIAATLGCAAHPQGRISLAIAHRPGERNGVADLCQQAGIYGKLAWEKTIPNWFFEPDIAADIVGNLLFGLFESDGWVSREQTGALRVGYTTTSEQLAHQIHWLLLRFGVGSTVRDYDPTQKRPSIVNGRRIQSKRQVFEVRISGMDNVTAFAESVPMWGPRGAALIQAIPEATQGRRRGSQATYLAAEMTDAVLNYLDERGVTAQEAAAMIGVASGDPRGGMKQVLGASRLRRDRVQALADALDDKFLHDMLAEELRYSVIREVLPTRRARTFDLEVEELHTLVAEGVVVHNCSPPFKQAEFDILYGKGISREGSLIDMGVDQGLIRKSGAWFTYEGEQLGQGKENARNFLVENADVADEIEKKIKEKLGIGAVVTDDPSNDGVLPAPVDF
Mtb FBA confirm: confirmation of M. tuberculosis fructose-bisphosphate aldolase inhibitors; shares compounds with Mtb FBA inh; purified M. tuberculosis FBA, fluorescence read-out; inhibition, % at 1 µM; 5,600 tested, 78% active; in the data active = inhibition above about 27%
GDH-TPI counter-2: inhibits GDH-TPI coupling enzymes, flagging Mtb FBA hits; shares compounds with Mtb FBA inh; GDH-TPI coupled enzyme counterscreen, fluorescence; inhibition, % at 1 µM; 5,600 tested, 81% active; in the data active = inhibition above about 10%
GDH-TPI dose: counter-screen for M. tuberculosis FBA inhibitors: GDH-TPI dose response; IC50, µM; GDH-TPI coupled enzyme assay, fluorescence, artifact counterscreen; shares compounds with Mtb FBA inh; 170 tested, 79% active
Numbers stand for hits; 0 = inactive; - = not tested or not shown; + = active, no number. This is a sample that favours compounds with a hit; in the whole collection about 4% have one here. Unless noted, the rule behind the calls is not given here.

SMILES	Mtb betalactam	Rv3671c inh	GDH-TPI counter-1	Mtb FBA inh	Mtb UGM inh	RecA intein inh	Mtb FBA confirm	GDH-TPI counter-2	others
CCCn1c(-c2cccs2)nc2ccccc21	0	0	0	74	0	0	+	174
CC(C)=CCOc1ccc2c(C)c(CCC(=O)N3C[C@H]4C[C@@H](C3)c3cccc(=O)n3C4)c(=O)oc2c1C	-	-	0	82	-	-	102	92
CN(C)c1ccc(NC(=O)CCCCCn2nnc3ccccc3c2=O)cc1	0	0	0	0	0	0	-	-
CC1CCCCN1Cc1c(O)ccc2c(=O)c(-c3ccccc3)coc12 (configuration not stated)	0	0	0	65.8	0	0	77.0	56.9
COc1ccc(CNC(=O)CN(Cc2ccc(OC)cc2)C(=O)CCC(=O)Nc2ccccn2)cc1	0	0	0	0	0	0	-	-
COc1ccc2nc(/N=C(\N)NC(=O)C(C)(C)C)nc(C)c2c1	0	0	0	46	0	0	0	0	GDH-TPI dose=3.6
O=c1oc(C2(O)CCCCC2)cc2ccc(Br)cc12	0	0	0	0	0	-	-	-
CC(=O)c1c(C)oc2ccc(N(C(=O)c3ccncc3)S(=O)(=O)c3ccccc3)cc12	0	0	0	0	0	0	-	-
COC(=O)c1cnn(-c2ccc(Cl)cc2)c1/C=N/NC(N)=S	0	0	0	45	0	0	67	35
O=C(COc1ccc2c3c(c(=O)oc2c1)CCCC3)N1C[C@H]2C[C@@H](C1)c1cccc(=O)n1C2	0	0	0	0	0	0	-	-
CCCCNC(=O)CCC(=O)Nc1ccc2nc(N3CCCCC3)cc(C)c2c1	0	0	0	78	0	0	+	145
COC(=O)c1sc2cnccc2c1N	0	0	0	110	0	0	91	85
CC1(C)CC(=O)C=C(c2ccc3ccccc3c2)C1	0	0	0	39.6	0	-	0	0
O=c1c(-c2c(O)cc(O)c3c(=O)cc(-c4ccc(O)cc4)oc23)c(-c2ccc(O)cc2)oc2cc(O)cc(O)c12	0	0	0	0	0	-	-	-
Cc1nc(C(=O)NCCO)cc2c1[nH]c1ccccc12	0	-	0	0	0	0	-	-
CCCCNC(=O)CCC(=O)Nc1ccc2nc(N3CCOCC3)cc(C)c2c1	0	0	0	62	0	0	0	0
O=c1oc2cccnc2n1CCS(=O)(=O)c1ccc(F)cc1	0	0	0	39	0	0	0	0
COc1cc(C(=O)OCC(=O)Nc2ccc(F)cc2F)cc(OC)c1OC	0	0	0	0	0	0	-	-
Cc1nc(C(=O)O)cc2c1[nH]c1ccccc12	0	0	0	85	0	0	+	+
COCCOC(=O)CSc1ncccc1-c1nc2cc(C)c(C)cc2[nH]1	0	0	0	30	0	0	191	156
Cc1csc2nc3ccccc3c(=O)n12	0	0	0	39.4	0	0	66.7	37.9
Cn1c(/C(C#N)=C(\O)c2cc(Cl)sc2Cl)nc2ccccc21	0	0	0	0	0	0	-	-
CCOC(=O)Nc1ccc2c(c1)nc1n2CCN(CCOC)C1	0	0	0	36.1	0	0	75.0	73.4
COc1ccc(-c2cn3cccnc3n2)cc1NS(=O)(=O)c1ccccc1	0	0	0	0	0	0	-	-
CN(C)S(=O)(=O)c1cccc(-c2nnc(SCC(=O)NCCCCCC(=O)O)n2-c2ccc(F)cc2)c1	0	0	0	0	0	0	-	-
O=C(NCC1CCCO1)/C(=C/c1cn(-c2ccccc2)nc1-c1cccnc1)NC(=O)c1ccccc1 (configuration not stated)	0	0	0	0	0	0	-	-
NC(=O)C1CCN(c2oc(-c3ccc(F)cc3)nc2S(=O)(=O)c2ccccc2)CC1	0	0	0	0	0	-	-	-
C[C@@H]1CN([C@@H](C)CO)C(=O)CCCn2nncc2CO[C@H]1CN(C)C(=O)C1CCCCC1	-	-	0	0	-	-	-	-
On1c2c(c3c4nonc4ccc31)CCCC2	0	0	-	-	0	0	-	-
Cc1cc(OC(C)C(=O)NCC(O)c2ccccc2)c2c(C)c(C)c(=O)oc2c1 (configuration not stated)	0	0	0	50	0	0	73	45

Bioassay records as filed in PubChem BioAssay.
